# The list is not random: actives were taken first. Their share in the collection is about 8.7%.
# AMA1 RON2 block – qHTS for Inhibitors of AMA1-RON; Towards Development of Antimalarial Drug Lead: Primary Screen | Plasmodium falciparum AMA1 (3D7) - RON2 peptide interaction | AlphaScreen AMA1-biotinylated RON2 peptide binding | Potency, µM (series often up to 58.2 µM), for the others: at the highest dose activity change, negative = inhibition, actives largely listed as inhibitors | 360,000 compounds, 0.2% hits | AID 720542, 2013;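 note: 0% = vehicle wells and -100% = peptide control; nearly all actives have a fitted effect of over 45% in size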
#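 AMA1 (3D7) with his tag at 25 nM final met compounds first, then biotinylated RON2 peptide at 25 nM; detection used donor plus acceptor beads, 10 µg/mL apiece, read by AlphaScreen after 30 min at room temperature.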
# VACV mCherry inh – qHTS for Stage-Specific Inhibitors of Vaccinia Orthopoxvirus: mCherry Reporter Primary qHTS | Vaccinia virus mCherry reporter infection, fluorescence | Potency, µM (titrated, usually from 36.5 µM), without a hit: at the top dose activity change, negative = inhibition, hits mostly inhibitors | 310,000 compounds, 0.63% hits | AID 720579, 2013; calls by dose curve; tested in A549 cells; note: nearly all actives have a fitted effect of over 35% in size
# VACV Venus inh – qHTS for Stage-Specific Inhibitors of Vaccinia Orthopoxvirus: Venus Reporter Primary qHTS. 330,000 compounds, 0.46% hits. Potency, µM (series often up to 36.5 µM), without a hit: at the top dose activity change, negative = inhibition, usual class: inhibitors. Vaccinia virus Venus reporter expression, fluorescence; calls by dose curve; tested in A549 cells; note: nearly all actives have a fitted effect of over 30% in size
# Pf growth 96h – Primary qHTS for delayed death inhibitors of the malarial parasite plastid, 96 hour incubation. 320,000 compounds, 6.9% hits. AID 504834, 2011. Potency, µM (highest dose often 28.7 µM), for the others: at the highest dose activity change, negative = inhibition, actives largely listed as inhibitors. P. falciparum luciferase reporter growth, 96 h
#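 P. falciparum expressing integrated firefly luciferase, in erythrocytes at 2% hematocrit, 0.05% parasitemia, incubated with compounds 96 h at 37 C, 5% CO2. Growth inhibition read as loss of luminescence; two-generation exposure targets delayed-death apicoplast inhibitors.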
# Pf growth 48h – Primary qHTS for delayed death inhibitors of the malarial parasite plastid, 48 hour incubation; Potency, µM (series often up to 28.7 µM), inactives show top-dose activity change, negative = inhibition, most hits filed as inhibitors; 310,000 compounds, 5.9% hits; P. falciparum luciferase growth in erythrocytes, 48 h
#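 Luminescence readout; reporter = integrated firefly luciferase in P. falciparum. RBC culture at 2% hematocrit, 0.1% parasitemia final, 37 C/5% CO2; decreased signal taken as growth inhibition.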
# Starred values were filed as active, the others as inactive; i = inactive; ? = inconclusive; . = no result given; [ ] = remark or other dose. Unless noted, calls come from the whole dose curve; as a rule, active = well fitted curve in the direction sought with a large enough effect; inconclusive = small, poorly fitted or top-dose-only effect, or another doubt; inactive = no such curve, though single readings can be large; an effect the other way counts as inactive or inconclusive. Unless noted, % is set by controls: 0 for no effect and ±100 for the full control effect; potency is the fitted concentration of half-maximal effect.
SMILES,AMA1 RON2 block,VACV mCherry inh,VACV Venus inh,Pf growth 96h,Pf growth 48h
O=C(Nc1ccncc1)Nc1ccc(F)c(Cl)c1,12.0%,?,?,20.3%,3.29µM*
COC(=O)c1ccc2nc(NC(=O)C3CC3)sc2c1,-4.7%,-23.2%,-10.2%,51.8%,90.0%
O=C(O)CCn1cnc2onc(-c3ccccc3Cl)c2c1=O,.,-5.4%,-9.6%,.,.
COc1cc(C(=O)Oc2cccc(Nc3ncnc4ccccc34)c2)cc(OC)c1OC,-8.6%,-10.1%,-10.2%,0.0%,?
Cn1c(-[n+]2c(-c3ccccc3)cc(-c3ccccc3)cc2-c2ccccc2)nc2c([N+](=O)[O-])cccc21,42.9%,-9.0%,?,?,11.7µM*
C/C(=N\NC(=O)C(O)c1ccccc1)c1ccc(Cl)cc1 (stereo not given),-2.4%,-15.9%,-10.7%,4.15µM*,-19.0%
CCOc1ccc(C2C(=O)N(C3CCCCCC3)CC(=O)N2Cc2ccc(F)cc2)cc1OC (stereo not given),.,-6.8%,-1.4%,.,.
O=C(CSc1nc2ccccc2c(=O)n1-c1ccccc1)N1CCc2ccccc2C1,4.4%,-11.7%,-24.9%,2.62µM*,?
CN(c1ccccc1)S(=O)(=O)c1cccc(C(=O)Nc2cccc(C(=O)NC3CC3)c2)c1,15.1%,-0.2%,-19.2%,6.57µM*,5.22µM*
COC(=O)C1Cc2c([nH]c3ccccc23)C(C(C)C)N1 (stereo not given),15.3%,-28.4%,-17.3%,1.31µM*,-17.2%
C#CCOCCOCCOCCNc1nc(N2CCN(C(=O)[C@H]([C@@H](C)CC)n3cc([C@@H](N)CC(C)C)nn3)CC2)nc(N2CCN(C(=O)[C@H](Cc3cc4ccccc4[nH]3)n3cc([C@@H](N)C(C)CC)nn3)CC2)n1 (stereo not given in full),.,.,.,1.17µM*,4.65µM*
O=C(O)CCc1nn2cc(-c3ccccc3)nc2[nH]c1=O,1.5%,.,-9.9%,?,?
COc1ccc(S(=O)(=O)N2CCCCC2)cc1NC(=O)CCCOc1ccc(C)cc1,-9.2%,i,-4.1%,?,10.4µM*
COc1cccc(/C=N/NC(=O)c2[nH]c(C)c(C(=O)N/N=C/c3cccc(OC)c3O)c2C)c1O,27.6%,-26.4%,-13.6%,.,9.28µM*
OC1=C(O)c2nc3cc(C(F)(F)F)ccc3nc21,28.2µM*,-16.2%,12.5%,-8.1%,?
BrC(=C\c1ccccc1)/C=N/Nc1nc(N2CCOCC2)nc(N2CCOCC2)n1,-2.8%,-2.0%,-16.1%,?,7.38µM*
COc1ccccc1N1CCN(C(=O)Cc2c(C(=O)O)c(C)cn2C)CC1,.,-4.0%,-4.4%,.,.
CCOc1cc(C(=O)Nc2cc3c(cc2N2CCOCC2)n(C)c(=O)n3C)cc(OCC)c1OCC,0.0%,-10.6%,0.9%,8.28µM*,-16.0%
Cc1cccc(CCN2C(N(C)C)=NC[C@@H]2Cc2ccccc2)c1,5.1%,?,?,.,.
Cc1ccc(C(C(=O)NC2CCCCC2)N2CCOCC2)cc1 (stereo not given),-9.4%,-2.1%,-5.2%,10.4µM*,16.0%
CCOC(=O)c1c(-c2ccccc2)csc1NC(=O)c1ccc(N2C(=O)CCC2=O)cc1,0.5%,.,.,103.6%,42.1%
CCC[C@@H]1C[C@@H](C(=O)N[C@H]([C@@H](C)O)[C@H]2O[C@H](SC)[C@H](O)[C@@H](O)C2O)N(C)C1 (stereo not given in full),-13.4%,-23.8%,-16.7%,0.131µM*,0.0415µM*
CC(=O)Oc1ccc(-c2csnn2)cc1,2.0%,.,-19.8%,15.7%,5.7%
CCOC(=O)c1cc2c(=O)n3ccccc3nc2n(Cc2ccco2)c1=NC(=O)c1cc(C)cc(C)c1,.,?,10µM*,.,.
O=C(c1ccco1)N1CCN(c2ncnc3c2[nH]c2ccccc23)CC1,.,.,.,5.1%,?
SMILES,AMA1 RON2 block,VACV mCherry inh,VACV Venus inh,Pf growth 96h,Pf growth 48h
Oc1ccc(COc2cccc3ccccc23)c2cccnc12,.,.,.,5.22µM*,2.62µM*
CC(=O)NC(C)c1nc2ccccc2n1Cc1ccccc1Cl (stereo not given),.,-4.7%,-5.1%,.,.
Cc1nn(Cc2ccccc2)c(Cl)c1/C=C/C(=O)OC(C)C(=O)N1CCCC1 (stereo not given),-5.7%,i,-10.6%,3.7µM*,1.65µM*
Cc1ccc(CN2CCN(Cc3cccc(-n4cccn4)c3)CC2CCO)cc1 (stereo not given),-2.4%,-4.0%,-10.9%,-32.5%,-20.5%
COc1cc(Cl)c(C)cc1NC(=O)c1nn(-c2ccc(C)cc2)c(=O)n(C)c1=O,.,-12.9%,-19.8%,.,.
Cc1nn(-c2ccccc2)nc1-c1nnc(-c2ccc(C(F)(F)F)cc2)o1,12.9%,-14.4%,-1.0%,?,0.262µM*
Fc1ccccc1-c1ccc(/C=N/Nc2nc3ccccc3[nH]2)o1,56.5%,.,.,0.928µM*,?
CCOc1ccc(N=C2SCCCN2C(=O)c2c(CC)noc2C)cc1,4.0%,i,-6.7%,-1.6%,1.0%
CCN1CCN(Cc2nc3cc(NC(=O)c4ccccc4[N+](=O)[O-])ccc3n2CC)CC1,.,-10.9%,-6.8%,.,.
C=C(C)COc1ccc(-c2[nH]ncc2-c2ccc(Br)cc2)c(O)c1,11.4%,?,?,1.65µM*,3.7µM*
C/C(=N\NC(=O)c1ccc(F)cc1)c1cccc(NC(=O)c2cccc(F)c2)c1,54.2%,.,.,-17.4%,?
O=C(Cn1c(=O)nc(-c2ccccc2)c2ccccc21)Nc1cccc(C(F)(F)F)c1,.,-5.0%,-0.3%,.,.
COc1cc(OC)cc(-c2cc3nc4c(c(N5CCN(c6ncccn6)CC5)n3n2)CCCC4)c1,10.2%,-1.0%,-16.7%,4.5%,1.31µM*
O=C(O)CC1CCCC(c2ccccc2)C1=O (stereo not given),3.8%,.,.,13.1µM*,-5.6%
Cc1ccc(C(=O)Nc2ccncc2)cc1S(=O)(=O)N1CCCCC1,128.6%,?,?,.,.
COc1cc(C(=O)N2CCC(c3nc4ccccc4o3)CC2)cc(OC)c1OC,.,0.5%,-8.0%,.,.
Cc1nc(-c2ccc(S(=O)(=O)N3CCCCCC3)cc2)cs1,5.2%,.,?,-2.8%,6.8%
Cc1cc2c(cc1S(=O)(=O)N(CCO)Cc1ccccc1)OCC(=O)N2,.,i,-7.4%,.,.
Cc1ccc(S(=O)(=O)n2nc(C)c(S(=O)(=O)N3CCC(C)CC3)c2C)cc1,.,10.1%,-6.5%,.,.
Cc1ccc(CNC(=O)C2CCN(c3ncnc4c3nc3n4CCCCC3)CC2)cc1,.,i,-9.6%,.,.
COc1ccc(C(CC(=O)N2CCCC2)c2c(OC)cc(OC)c3ccc(=O)oc23)cc1 (stereo not given),11.4%,-6.7%,-13.2%,?,?
N#Cc1c[nH]n2c(NC3CCCCC3)c(-c3cccc(Cl)c3)nc12,.,3.0%,-13.4%,.,.
O=[N+]([O-])c1ccc(/C=N/N2CCN(c3ccncc3S(=O)(=O)N3CCCCC3)CC2)cc1,1.2%,-18.7%,-15.6%,4.15µM*,?
CCc1cccc(NC(=O)CCc2c(C)nc3c(-c4ccccc4)c(C)nn3c2C)c1,.,-5.8%,-9.7%,.,.
